Measured values published in the supplement of paper PMC11732987, “Enantioselective OTUD7B fragment discovery through chemoproteomics screening and high-throughput optimisation” (Communications Chemistry, 2025).

What was measured:
Assay in all cases: log2 ratio of Biotin-Ahx-Ub-VS probe labelling (fragment/DMSO); higher = less target engagement (more negative = stronger competition), active = hit call of the paper (q ≤ 0.05, log2 ratio ≤ -1)
Conditions in all cases: compound concentration: 200 uM; treatment time: 3 h
[1] = molecular target: USP16 (UniProt Q9Y5T5)
Procedure, shortened: (§1)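 Global-median-normalised Spectronaut label-free quantities were compared by unpaired t-test, and values are average log2 ratios of fragment over vehicle. Only proteins with ≥2 unique peptides were used. HEK293T lysate (495 µg per sample) was treated in triplicate with fragment at 200 µM or vehicle for 3 h and then with Biotin-Ahx-Ub-VS at 0.5 µM final for 1 h. Labelled DUBs were then NeutrAvidin-enriched, digested with LysC and trypsin, and run by diaPASEF LC-MS/MS.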

[2] = molecular target: T1, USP19 (UniProt O94966)
T1 sequence (whole entry): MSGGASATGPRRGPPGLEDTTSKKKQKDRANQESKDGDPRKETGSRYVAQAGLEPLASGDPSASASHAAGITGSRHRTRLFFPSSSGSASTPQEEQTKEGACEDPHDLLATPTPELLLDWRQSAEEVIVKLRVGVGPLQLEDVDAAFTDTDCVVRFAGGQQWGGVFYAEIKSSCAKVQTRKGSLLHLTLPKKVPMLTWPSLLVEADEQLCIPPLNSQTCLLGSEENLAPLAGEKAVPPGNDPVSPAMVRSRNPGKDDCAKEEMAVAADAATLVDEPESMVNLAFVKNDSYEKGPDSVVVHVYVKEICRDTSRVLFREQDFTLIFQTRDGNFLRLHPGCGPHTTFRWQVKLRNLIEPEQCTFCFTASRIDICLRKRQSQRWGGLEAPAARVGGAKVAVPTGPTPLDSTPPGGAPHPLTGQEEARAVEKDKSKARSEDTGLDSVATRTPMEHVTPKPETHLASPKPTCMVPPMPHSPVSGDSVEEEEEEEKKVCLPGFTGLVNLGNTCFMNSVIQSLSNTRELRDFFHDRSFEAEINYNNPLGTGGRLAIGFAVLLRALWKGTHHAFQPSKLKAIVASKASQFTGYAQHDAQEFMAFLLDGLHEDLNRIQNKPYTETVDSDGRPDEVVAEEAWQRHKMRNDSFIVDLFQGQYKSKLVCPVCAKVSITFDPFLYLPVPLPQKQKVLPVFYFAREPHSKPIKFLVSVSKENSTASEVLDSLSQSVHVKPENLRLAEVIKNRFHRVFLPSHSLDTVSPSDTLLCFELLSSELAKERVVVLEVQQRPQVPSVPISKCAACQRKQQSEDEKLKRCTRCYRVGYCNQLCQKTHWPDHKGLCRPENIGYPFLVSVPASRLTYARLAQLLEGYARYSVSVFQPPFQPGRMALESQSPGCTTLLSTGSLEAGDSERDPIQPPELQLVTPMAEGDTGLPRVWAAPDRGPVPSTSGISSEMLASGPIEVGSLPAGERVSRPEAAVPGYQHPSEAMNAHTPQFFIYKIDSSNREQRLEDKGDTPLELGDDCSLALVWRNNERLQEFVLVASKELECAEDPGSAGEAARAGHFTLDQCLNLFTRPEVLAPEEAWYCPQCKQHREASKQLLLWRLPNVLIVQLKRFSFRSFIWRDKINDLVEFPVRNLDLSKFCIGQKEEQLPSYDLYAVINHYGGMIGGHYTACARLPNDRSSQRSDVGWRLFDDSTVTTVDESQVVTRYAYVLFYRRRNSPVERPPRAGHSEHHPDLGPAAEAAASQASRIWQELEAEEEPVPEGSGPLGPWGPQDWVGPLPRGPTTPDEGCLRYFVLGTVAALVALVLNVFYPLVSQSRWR
Procedure, shortened: as §1

[3] = molecular target: USP24 (UniProt Q9UPU5)
Procedure, shortened: as §1

[4] = molecular target: T2, USP25 (UniProt Q9UHP3)
T2 sequence (whole entry): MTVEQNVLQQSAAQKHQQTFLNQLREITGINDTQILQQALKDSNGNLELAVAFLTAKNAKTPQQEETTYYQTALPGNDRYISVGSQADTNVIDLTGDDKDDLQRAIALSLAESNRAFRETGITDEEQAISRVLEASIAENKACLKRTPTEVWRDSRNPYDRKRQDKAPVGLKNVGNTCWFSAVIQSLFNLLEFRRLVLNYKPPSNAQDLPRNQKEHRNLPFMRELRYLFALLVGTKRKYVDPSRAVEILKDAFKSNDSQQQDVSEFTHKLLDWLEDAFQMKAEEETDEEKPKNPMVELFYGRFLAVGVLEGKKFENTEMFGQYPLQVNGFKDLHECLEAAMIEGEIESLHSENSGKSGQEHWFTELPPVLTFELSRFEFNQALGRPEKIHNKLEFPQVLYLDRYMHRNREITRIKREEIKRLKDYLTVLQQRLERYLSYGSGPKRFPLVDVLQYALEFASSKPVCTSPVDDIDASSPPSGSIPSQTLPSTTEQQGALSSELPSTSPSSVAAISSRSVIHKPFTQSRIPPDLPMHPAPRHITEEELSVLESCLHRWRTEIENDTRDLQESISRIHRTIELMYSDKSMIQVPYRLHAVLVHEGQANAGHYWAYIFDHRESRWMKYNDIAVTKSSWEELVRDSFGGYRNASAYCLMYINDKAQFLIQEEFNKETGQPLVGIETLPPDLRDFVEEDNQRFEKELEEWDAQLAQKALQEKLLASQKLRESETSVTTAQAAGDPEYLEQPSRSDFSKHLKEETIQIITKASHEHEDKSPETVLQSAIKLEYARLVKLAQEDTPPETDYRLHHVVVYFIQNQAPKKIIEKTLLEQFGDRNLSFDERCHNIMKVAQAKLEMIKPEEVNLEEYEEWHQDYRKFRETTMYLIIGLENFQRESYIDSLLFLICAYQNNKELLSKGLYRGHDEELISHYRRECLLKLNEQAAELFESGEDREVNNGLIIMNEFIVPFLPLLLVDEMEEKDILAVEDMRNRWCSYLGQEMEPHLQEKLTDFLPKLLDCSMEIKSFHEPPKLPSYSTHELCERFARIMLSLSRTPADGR
Procedure, shortened: as §1

[5] = molecular target: T3, USP28 (UniProt Q96RU2)
T3 sequence (whole entry): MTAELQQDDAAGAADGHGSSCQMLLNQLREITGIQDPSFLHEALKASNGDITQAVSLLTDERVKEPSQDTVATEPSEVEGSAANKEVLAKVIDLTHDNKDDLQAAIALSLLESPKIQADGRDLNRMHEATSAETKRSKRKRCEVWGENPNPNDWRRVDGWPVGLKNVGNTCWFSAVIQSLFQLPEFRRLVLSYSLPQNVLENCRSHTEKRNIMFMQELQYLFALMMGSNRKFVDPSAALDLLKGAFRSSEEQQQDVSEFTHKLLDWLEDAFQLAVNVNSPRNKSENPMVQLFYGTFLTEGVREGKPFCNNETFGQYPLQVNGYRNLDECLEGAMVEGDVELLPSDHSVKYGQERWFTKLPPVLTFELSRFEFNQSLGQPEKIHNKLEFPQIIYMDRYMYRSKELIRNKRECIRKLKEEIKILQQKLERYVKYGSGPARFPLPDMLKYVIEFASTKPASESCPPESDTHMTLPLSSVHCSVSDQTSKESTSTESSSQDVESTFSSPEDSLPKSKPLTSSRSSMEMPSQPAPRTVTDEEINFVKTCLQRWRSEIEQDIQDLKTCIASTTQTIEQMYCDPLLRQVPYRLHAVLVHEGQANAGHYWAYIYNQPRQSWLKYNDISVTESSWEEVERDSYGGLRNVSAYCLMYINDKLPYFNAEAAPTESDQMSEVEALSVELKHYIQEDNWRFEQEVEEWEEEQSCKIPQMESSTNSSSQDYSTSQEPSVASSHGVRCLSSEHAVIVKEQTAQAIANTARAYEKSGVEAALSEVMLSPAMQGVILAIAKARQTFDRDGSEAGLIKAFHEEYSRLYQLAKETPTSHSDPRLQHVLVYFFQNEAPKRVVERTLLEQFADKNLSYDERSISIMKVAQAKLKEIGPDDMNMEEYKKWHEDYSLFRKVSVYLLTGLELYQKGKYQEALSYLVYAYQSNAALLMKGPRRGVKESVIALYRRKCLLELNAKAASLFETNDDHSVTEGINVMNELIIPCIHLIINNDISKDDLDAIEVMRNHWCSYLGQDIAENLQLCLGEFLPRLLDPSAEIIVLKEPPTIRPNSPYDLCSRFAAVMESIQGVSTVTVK
Procedure, shortened: as §1

Measured: log2 ratio of Biotin-Ahx-Ub-VS probe labelling

Sequence of USP16 (Q9Y5T5 whole entry, looked up, the tested form may be a part): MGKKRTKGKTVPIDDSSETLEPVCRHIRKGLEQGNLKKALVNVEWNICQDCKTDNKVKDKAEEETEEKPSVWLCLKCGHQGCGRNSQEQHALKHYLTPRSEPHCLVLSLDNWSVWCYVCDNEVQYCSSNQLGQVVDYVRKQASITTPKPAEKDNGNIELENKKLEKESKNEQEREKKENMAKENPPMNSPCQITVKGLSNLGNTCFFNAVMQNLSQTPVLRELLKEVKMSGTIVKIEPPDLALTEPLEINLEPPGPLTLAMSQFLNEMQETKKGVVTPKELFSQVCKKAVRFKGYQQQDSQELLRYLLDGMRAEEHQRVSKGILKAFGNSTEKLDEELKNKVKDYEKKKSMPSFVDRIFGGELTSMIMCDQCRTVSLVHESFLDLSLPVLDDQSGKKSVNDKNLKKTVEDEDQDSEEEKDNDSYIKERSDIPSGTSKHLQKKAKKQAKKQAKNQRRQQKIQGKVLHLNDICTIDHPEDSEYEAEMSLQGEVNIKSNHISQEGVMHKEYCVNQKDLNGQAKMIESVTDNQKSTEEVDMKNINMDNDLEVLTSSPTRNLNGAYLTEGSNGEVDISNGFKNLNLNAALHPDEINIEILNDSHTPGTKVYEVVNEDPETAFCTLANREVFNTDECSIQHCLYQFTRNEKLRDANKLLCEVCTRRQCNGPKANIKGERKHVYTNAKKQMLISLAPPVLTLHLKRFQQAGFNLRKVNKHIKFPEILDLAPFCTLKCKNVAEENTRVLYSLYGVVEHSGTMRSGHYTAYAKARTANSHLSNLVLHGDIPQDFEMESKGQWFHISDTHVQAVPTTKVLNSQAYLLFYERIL
Sequence of USP24 (Q9UPU5 whole entry): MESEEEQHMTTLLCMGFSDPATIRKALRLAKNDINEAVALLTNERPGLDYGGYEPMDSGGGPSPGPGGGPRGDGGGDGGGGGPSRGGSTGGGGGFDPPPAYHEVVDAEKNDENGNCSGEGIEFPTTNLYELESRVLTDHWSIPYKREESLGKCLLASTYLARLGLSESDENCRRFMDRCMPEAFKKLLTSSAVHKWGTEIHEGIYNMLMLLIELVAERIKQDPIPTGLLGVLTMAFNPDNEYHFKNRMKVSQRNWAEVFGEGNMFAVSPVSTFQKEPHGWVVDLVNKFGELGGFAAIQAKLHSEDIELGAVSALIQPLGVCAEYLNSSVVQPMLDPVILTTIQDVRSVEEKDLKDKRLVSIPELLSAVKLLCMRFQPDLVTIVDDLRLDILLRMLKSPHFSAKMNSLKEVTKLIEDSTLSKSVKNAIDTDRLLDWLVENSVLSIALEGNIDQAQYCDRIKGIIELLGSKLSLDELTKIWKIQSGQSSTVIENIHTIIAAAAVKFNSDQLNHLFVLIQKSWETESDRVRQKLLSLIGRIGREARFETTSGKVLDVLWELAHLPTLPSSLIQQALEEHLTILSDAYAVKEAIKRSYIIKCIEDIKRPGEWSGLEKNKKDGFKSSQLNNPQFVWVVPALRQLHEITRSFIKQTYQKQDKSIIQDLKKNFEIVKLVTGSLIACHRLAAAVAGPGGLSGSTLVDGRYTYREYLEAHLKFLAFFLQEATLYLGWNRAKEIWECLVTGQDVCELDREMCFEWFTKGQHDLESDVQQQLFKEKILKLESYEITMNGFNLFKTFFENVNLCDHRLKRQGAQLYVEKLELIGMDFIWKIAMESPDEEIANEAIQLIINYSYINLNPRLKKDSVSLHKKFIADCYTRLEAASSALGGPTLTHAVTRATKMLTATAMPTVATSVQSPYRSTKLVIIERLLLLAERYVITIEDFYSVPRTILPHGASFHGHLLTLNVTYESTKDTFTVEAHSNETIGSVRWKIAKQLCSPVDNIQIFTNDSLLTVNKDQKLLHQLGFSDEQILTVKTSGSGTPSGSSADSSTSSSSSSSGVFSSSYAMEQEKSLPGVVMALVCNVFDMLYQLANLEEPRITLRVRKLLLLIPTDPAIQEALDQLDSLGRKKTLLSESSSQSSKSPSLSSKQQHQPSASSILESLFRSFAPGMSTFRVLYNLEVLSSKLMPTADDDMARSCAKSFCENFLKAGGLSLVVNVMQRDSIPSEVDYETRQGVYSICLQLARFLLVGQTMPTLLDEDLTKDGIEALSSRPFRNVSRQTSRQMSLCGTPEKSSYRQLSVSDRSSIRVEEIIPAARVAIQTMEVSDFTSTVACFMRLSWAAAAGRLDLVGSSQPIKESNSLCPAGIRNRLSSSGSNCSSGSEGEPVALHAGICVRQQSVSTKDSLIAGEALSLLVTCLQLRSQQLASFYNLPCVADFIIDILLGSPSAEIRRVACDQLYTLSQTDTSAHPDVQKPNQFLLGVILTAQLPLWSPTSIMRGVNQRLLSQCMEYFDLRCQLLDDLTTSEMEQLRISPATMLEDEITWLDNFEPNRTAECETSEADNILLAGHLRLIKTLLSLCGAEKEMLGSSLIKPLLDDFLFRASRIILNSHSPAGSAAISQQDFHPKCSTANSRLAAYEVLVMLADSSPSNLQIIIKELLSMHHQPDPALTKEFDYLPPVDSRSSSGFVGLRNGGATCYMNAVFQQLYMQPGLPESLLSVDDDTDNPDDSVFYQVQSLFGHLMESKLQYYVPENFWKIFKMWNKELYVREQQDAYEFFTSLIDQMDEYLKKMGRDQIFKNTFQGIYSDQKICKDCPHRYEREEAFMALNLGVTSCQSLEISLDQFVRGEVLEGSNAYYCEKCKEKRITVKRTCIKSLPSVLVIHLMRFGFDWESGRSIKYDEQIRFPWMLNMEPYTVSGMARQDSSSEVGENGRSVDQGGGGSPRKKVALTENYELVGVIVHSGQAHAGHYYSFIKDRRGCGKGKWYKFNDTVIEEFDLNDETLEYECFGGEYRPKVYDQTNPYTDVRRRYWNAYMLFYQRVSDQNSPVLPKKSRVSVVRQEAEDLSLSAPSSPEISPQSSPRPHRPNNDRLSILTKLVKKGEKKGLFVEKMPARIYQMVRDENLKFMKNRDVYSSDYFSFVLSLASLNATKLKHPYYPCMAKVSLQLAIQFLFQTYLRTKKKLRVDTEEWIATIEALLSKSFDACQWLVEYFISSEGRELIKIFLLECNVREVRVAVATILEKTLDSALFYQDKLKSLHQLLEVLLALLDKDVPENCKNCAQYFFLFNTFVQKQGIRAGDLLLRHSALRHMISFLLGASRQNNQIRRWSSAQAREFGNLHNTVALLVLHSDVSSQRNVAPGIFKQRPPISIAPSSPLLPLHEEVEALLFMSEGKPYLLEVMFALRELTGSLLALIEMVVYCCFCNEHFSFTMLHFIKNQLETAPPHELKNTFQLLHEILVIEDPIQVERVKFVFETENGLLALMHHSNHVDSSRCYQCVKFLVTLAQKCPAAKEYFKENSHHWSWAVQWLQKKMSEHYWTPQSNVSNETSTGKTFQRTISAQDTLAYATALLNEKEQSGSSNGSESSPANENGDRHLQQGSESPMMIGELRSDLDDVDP

CN1c2ccccc2C(NC(=O)CCl)CS1(=O)=O (stereo not given)
inactive: [1] -0.411 | [2] -0.159 | [3] -0.201 | [4] -0.52 | [5] -0.788
